Screening results: PubChem, several laboratories
Rows were chosen to be rich in hits. Some 3.1% of all compounds tested hit in one or more screens of this group.
HSF1 inhib: HSF1 inhibition. AID 2098. NIH3T3-HGL HSE-luciferase, MG132-induced, luminescence 8 h; active compounds read low. activity change, negative = inhibition, % at 7.5 µM (by protocol). 0.77% of 300,000 active;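 active = more than half of replicate wells show activity change below -50%, luminescence cut by over half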;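 also: luciferase reports HSF-1 transcriptional activity via heat shock element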
HSF-1 act: increases HSF-1 driven luciferase reporter signal; NIH3T3-HGL HSF-1 luciferase reporter, MG132, 8 h; 100% = twice DMSO control signal; activation, % at 9 µM; 1.7% of 300,000 active; AID 504408;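 active = mean replicate activation of at least 50% with a set share of replicates each reaching 50%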
HSP90 inh: blocks HSP90-mediated luciferase refolding in reticulocyte lysate. Rabbit reticulocyte lysate, luciferase refolding luminescence, 3 h. inhibition, % at 5.6 µM. 0.91% of 290,000 active;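 active = inhibition above the screen-wide mean plus 3 SD, computed separately per campaign, cut at about 16% in these data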;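 also: inhibitors lower the luminescence because luciferase stays unfolded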
ARNT TACC3 PPI: disruptors of human ARNT/TACC3 interaction; Q9Y6A5; AlphaScreen His-ARNT PAS-B/GST-TACC3 binding, luminescence; TACC3 fragment carries E629A point mutation; inhibition, % at 9.99 µM; 0.66% of 390,000 active;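 active = mean inhibition of replicates at least 50% and at least half of replicates each reaching 50%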
HIF activator: HIF pathway transcriptional activation; AID 1910; U2OS HRE-luciferase reporter, luminescence; normalized: DMSO 0%, desferrioxamine 100%; activation, % at 7.5 µM (by protocol); 0.32% of 300,000 active;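 active = mean activation of at least 10% of the iron chelator positive control signal, with at least half of replicates also reaching 10%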
ARNT Alpha ctr-1: counter-screen for ARNT/TACC3 inhibitors: AlphaScreen artifacts; shares compounds with ARNT TACC3 PPI; His-ARNT PASB-GST AlphaScreen artifact counter-screen, luminescence; AC50, µM (top dose mostly 68 µM); 50% of 1,200 active; AID 651705;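 active = every separate test run was called active for a drop in luminescence, with AC50 within twice the top valid dose, actives reach about 71 µM in these data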
ARNT Alpha ctr-2: AlphaScreen artifact flagged for ARNT-TACC3 inhibitors. 70% of 45 active. shares compounds with ARNT TACC3 PPI. AC50, µM. Dual-tagged His-ARNT PASB-GST AlphaScreen artifact counter-screen;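 active = luminescence drop, with half-maximal potency fitted within twice the sample's top valid dose, cut at about 70 µM in these data; inactive = the rest, including signal moving the wrong way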
Hits are given with their value.

For CC1CCCC(C)N1C(=O)COC(=O)c1ccc([N+](=O)[O-])o1 (stereo not drawn) the results were ARNT TACC3 PPI 30 and ARNT Alpha ctr-1 inactive.
Screening COCC(=O)N1CC[C@@H]2[C@H]1c1cc(-c3cccc(OC)c3)ccc1N(C)[C@H]2CO returned ARNT TACC3 PPI inactive.
`O=C(Nc1ccn(Cc2ccccc2F)n1)c1ccc(COc2ccccc2Cl)cc1` gave HSF1 inhib inactive, HSF-1 act inactive, HSP90 inh inactive, ARNT TACC3 PPI inactive and HIF activator inactive.
For C[C@H](CO)N1C[C@H](C)[C@@H](CN(C)C(=O)Nc2ccc(C(F)(F)F)cc2)Oc2ncc(C3=CCCC3)cc2C1=O the results were ARNT TACC3 PPI 81 and ARNT Alpha ctr-1 inactive.
`COc1ccc(S(=O)(=O)Nc2ccc3c(c2)C(=O)N([C@@H](C)CO)C[C@@H](C)[C@H](CN(C)Cc2ccccc2)OCCCC[C@H](C)O3)cc1` gave ARNT TACC3 PPI inactive.
CO[C@@H]1CC[C@H]2CCN(C)C(=O)C[C@H](c3ccccc3)CN(C)C(=O)c3cc(C#N)ccc3OC[C@@H]1O2 was read as ARNT TACC3 PPI inactive.
`CNC(=O)C[C@@H]1CC[C@H]2[C@@H](COC[C@@H](O)CN2Cc2ccc(C(F)(F)F)cc2)O1` gave ARNT TACC3 PPI inactive.
Screening COCC(=O)N(C)C[C@@H]1Oc2cc(-c3ccccc3)ccc2S(=O)(=O)N([C@H](C)CO)C[C@H]1C returned ARNT TACC3 PPI inactive.
Screening O=S(=O)(N[C@H]1CC[C@@H](CCn2cc(-c3ccccn3)nn2)O[C@H]1CO)c1cccc(F)c1 returned ARNT TACC3 PPI 88.1 and ARNT Alpha ctr-1 39µM.
CN(C)CCCNC(=O)[C@@H]1[C@@H](CO)[C@@H]2Cn3c(ccc(-c4ccncc4)c3=O)[C@H]1N2C(=O)C1CC1 was read as ARNT TACC3 PPI inactive.
`O=C(C[C@@H]1CC[C@@H](NC(=O)C2CC2)[C@@H](CO)O1)NCc1ccncc1` gave ARNT TACC3 PPI inactive.
For COc1cc(CNCc2ccccn2)ccc1OCc1ccc(Cl)cc1 the results were HSF1 inhib inactive, HSF-1 act inactive, HSP90 inh inactive, ARNT TACC3 PPI 53, HIF activator inactive and ARNT Alpha ctr-1 inactive.
For O=S(=O)(N[C@@H]1CC[C@H](CCn2cc(-c3ccccn3)nn2)O[C@@H]1CO)c1cccc(Cl)c1 the results were ARNT TACC3 PPI 66 and ARNT Alpha ctr-1 31µM.
C[C@@H](NC(=O)C[C@@H]1C[C@@H]2c3cc(NS(C)(=O)=O)ccc3O[C@@H]2[C@@H](CO)O1)c1ccccc1 was read as ARNT TACC3 PPI inactive.
`Oc1ccc(Br)cc1/C=N/Nc1ncc(-c2ccccc2)cn1` gave HSF1 inhib inactive, HSF-1 act inactive, HSP90 inh inactive, ARNT TACC3 PPI inactive and HIF activator inactive.
C[C@H]1CN([C@@H](C)CO)C(=O)c2cccc(NS(=O)(=O)c3ccccc3)c2O[C@@H]1CN(C)Cc1ccncc1 was read as ARNT TACC3 PPI inactive.
`O=c1[nH]c(N2CCOCC2)cc2ccccc12` gave HSF1 inhib inactive, HSF-1 act inactive, ARNT TACC3 PPI 40.6, HIF activator inactive and ARNT Alpha ctr-1 inactive.
For C[C@@H]1CN([C@H](C)CO)C(=O)c2cc(NC(=O)NC3CCCCC3)ccc2O[C@@H]1CN(C)C(=O)Nc1ccccc1 the results were ARNT TACC3 PPI inactive.
`COc1ccc(NC(=O)c2ccc3c(c2)OCCO3)cc1OC` gave HSF1 inhib inactive, HSF-1 act inactive, HSP90 inh inactive, ARNT TACC3 PPI inactive and HIF activator inactive.
`O=C(C[C@H]1CC[C@@H]2[C@H](COC[C@H](O)CN2C(=O)c2ccccn2)O1)NC1CCC1` gave ARNT TACC3 PPI inactive.
For O=C(CN1C(=O)CCC1=O)Nc1nc(-c2ccccn2)cs1 the results were HSF1 inhib inactive, HSF-1 act inactive, HSP90 inh inactive, ARNT TACC3 PPI 59, HIF activator inactive and ARNT Alpha ctr-1 34µM.
Cc1ccc(S(=O)(=O)N[C@@H]2CC[C@H](CCNC(=O)c3ccccc3F)O[C@H]2CO)cc1 was read as ARNT TACC3 PPI inactive.
C[C@@H]1CN([C@@H](C)CO)C(=O)c2cc(NC(=O)C3CCCCC3)ccc2O[C@@H](C)CCCCO[C@@H]1CN(C)C(=O)NC1CCCCC1 was read as ARNT TACC3 PPI active and ARNT Alpha ctr-1 inactive.
Screening O=c1ccc(-c2ccc(S(=O)(=O)Nc3ccc(F)cc3)s2)n[nH]1 returned HSF1 inhib inactive, HSF-1 act inactive, HSP90 inh inactive, ARNT TACC3 PPI 50.1, HIF activator inactive and ARNT Alpha ctr-1 inactive.
`O=C(CC(=O)N/N=C/c1ccccc1O)NCc1cccnc1` gave HSF1 inhib inactive, HSF-1 act inactive, HSP90 inh inactive, ARNT TACC3 PPI 47.7, HIF activator inactive and ARNT Alpha ctr-1 inactive.
Screening COC(=O)c1ccc(C(=O)O)nc1 returned HSF1 inhib inactive, HSF-1 act inactive, HSP90 inh inactive, ARNT TACC3 PPI 52.6, HIF activator inactive and ARNT Alpha ctr-1 inactive.
`Cc1cccc(S(=O)(=O)N[C@@H]2CC[C@@H](CCn3cc(-c4ccccn4)nn3)O[C@@H]2CO)c1` gave ARNT TACC3 PPI 98 and ARNT Alpha ctr-1 inactive.
Oc1c(Br)cccc1/C=N/c1ncn[nH]1 was read as HSF1 inhib inactive, HSF-1 act inactive, HSP90 inh inactive, ARNT TACC3 PPI 51.3, HIF activator inactive and ARNT Alpha ctr-1 inactive.
For CN1CCC(n2[nH]c(-c3ccccc3)c(Cc3ccccc3)c2=O)CC1 the results were ARNT TACC3 PPI active and ARNT Alpha ctr-1 inactive.
Screening CCCN(CCC)c1nc(-c2ccccn2)nc2ccccc12 returned HSF1 inhib inactive, HSF-1 act inactive, HSP90 inh inactive, ARNT TACC3 PPI 60, HIF activator inactive and ARNT Alpha ctr-1 inactive.
COc1cccc(-c2ccc3c(c2)O[C@@H](CN(C)C(=O)C2CCOCC2)[C@@H](C)CN([C@H](C)CO)S3(=O)=O)c1 was read as ARNT TACC3 PPI inactive.
